In paper PMC4336329 (PLoS ONE, 2015):
About 14,000 (4.5%) of roughly 310,000 compounds showed an effect of 50% or more. The effect is printed as a negative number. What follows is part of a selection rich in strong results, with near analogues and random picks from the rest.

The compounds below were run against human ether-à-go-go-related gene (hERG) potassium channel (human, UniProt Q12809) (assay: primary screen, population patch clamp on CHO cells stably expressing hERG; higher = less effect of the substance).
Sequence of human ether-à-go-go-related gene (hERG) potassium channel (Q12809 whole entry, looked up): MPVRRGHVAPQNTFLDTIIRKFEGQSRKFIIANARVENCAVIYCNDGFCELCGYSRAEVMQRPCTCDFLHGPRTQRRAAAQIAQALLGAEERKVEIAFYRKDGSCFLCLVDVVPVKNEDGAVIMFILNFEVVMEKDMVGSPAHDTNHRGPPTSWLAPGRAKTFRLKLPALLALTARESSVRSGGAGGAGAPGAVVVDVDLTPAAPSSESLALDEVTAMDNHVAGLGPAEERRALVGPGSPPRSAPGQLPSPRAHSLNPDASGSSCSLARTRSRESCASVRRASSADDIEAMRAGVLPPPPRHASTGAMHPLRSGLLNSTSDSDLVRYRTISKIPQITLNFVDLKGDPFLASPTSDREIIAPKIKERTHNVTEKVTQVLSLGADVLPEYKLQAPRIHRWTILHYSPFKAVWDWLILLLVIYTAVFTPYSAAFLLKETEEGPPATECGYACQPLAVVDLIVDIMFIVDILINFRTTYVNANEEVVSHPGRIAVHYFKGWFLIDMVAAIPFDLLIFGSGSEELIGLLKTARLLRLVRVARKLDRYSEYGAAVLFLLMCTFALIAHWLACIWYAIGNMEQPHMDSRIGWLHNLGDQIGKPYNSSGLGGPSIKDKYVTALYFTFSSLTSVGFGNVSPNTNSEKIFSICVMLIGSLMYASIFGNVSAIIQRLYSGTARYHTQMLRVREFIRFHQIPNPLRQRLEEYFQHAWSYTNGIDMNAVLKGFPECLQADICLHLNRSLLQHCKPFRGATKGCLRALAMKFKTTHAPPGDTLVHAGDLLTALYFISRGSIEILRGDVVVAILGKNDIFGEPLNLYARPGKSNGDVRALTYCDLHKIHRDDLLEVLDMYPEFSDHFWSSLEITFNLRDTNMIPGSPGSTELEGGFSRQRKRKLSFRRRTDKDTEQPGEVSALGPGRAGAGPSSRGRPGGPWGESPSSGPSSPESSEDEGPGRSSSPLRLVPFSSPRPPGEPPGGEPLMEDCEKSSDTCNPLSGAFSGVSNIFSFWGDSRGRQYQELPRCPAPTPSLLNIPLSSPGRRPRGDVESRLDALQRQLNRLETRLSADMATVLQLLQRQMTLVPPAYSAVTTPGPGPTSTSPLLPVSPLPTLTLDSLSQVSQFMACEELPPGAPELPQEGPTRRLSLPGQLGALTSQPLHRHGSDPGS
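Also: peak tail current of the secondary pulse compared with the same well before compound.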

Structure (SMILES)	hERG current change (%, negative = inhibition) at 10uM [%]
Cc1ccc(S(=O)(=O)N2CCN(C(=O)n3ccnc3)CC2)cc1	-5.76
CCCN1CCN(C(=S)Nc2ccc3nc(N4CCN(CC)CC4)cc(C)c3c2)CC1	2.61
O=C(O)c1ccc(NS(=O)(=O)c2ccc(C(=O)Nc3ccccc3)cc2)cc1	-8.65
[N-]=[N+]=NC[C@H](Cc1ccccc1)N1CC[C@@H](OCc2ccccc2)CCC1=O	-13.3
CCOC(=O)c1cnc2c(ccc3ccccc32)c1NCCN(C)C	-7.47
Cc1ccc(C)c(NC(=S)N2CCC(NC(=O)C3CCCCC3)CC2)c1	4.41
Cc1ccc(S(=O)(=O)Nc2cccc(C(=O)NCC(c3ccco3)N3CCCC3)c2)cc1F (stereo not drawn)	-38.5
COc1cccc(CN2CCNC(=O)C2CC(=O)O)c1OC (stereo not drawn)	11.4
CC(=O)Nc1ccc(/C=N/NC(=S)NC(C)C)cc1	21.3
O=C(Nc1ccc2[nH]c(=O)[nH]c2c1)C(F)(F)F	14.9
COc1cc(OC)c2c(-c3ccccc3)cc(=O)oc2c1C(CC(=O)N1CCOCC1)c1ccc2c(c1)OCO2 (stereo not drawn)	1.51
Cc1nc2c(ccc3nc(NC(=O)c4ccc5c(c4)OCCO5)sc32)s1	-74.3
CC(C)(C)c1csc(CS(=O)(=O)c2ccccn2)n1	-6.8
CC(=O)Nc1nnc(SCC(=O)N2C(C)CCCC2C)s1 (stereo not drawn)	12.9
O=C(COC(=O)CNC(=O)c1cccs1)Nc1ccc(C(F)(F)F)cc1[N+](=O)[O-]	-44
Cc1ccc(NC(=S)N2CCN(Cc3ccc4c(c3)OCO4)CC2)c(C)c1	-1.01
O=C(CN1CCN(Cc2ccccc2Cl)CC1)N/N=C/C=C/c1ccccc1[N+](=O)[O-]	-71.6
Cc1nc(C(C)NC(=O)c2cc(COc3ccc(F)c(F)c3)on2)cs1 (stereo not drawn)	-11.2
CCOC(=O)N1CCN(C(=O)C2CCN(C(=O)c3cc4sccc4n3CC)CC2)CC1	-28.8
COc1ccc(N2CCN(c3cc(C)nc4ccc(OC)cc34)CC2)cc1	-69.1
COc1ccc(Nc2nc(N)c3ccccc3n2)c(OC)c1.Cl	-14.9
CC(C)(CNC(=O)c1cc(-c2ccc(Cl)s2)nc2ccccc12)N1CCOCC1	-55.1
O=C(O/N=C1\CCCc2ccccc21)C1CC1	14.4

Structure (SMILES)	hERG current change (%, negative = inhibition) at 10uM [%]
CNC(=S)N(CCO)Cc1cc2cc3c(cc2[nH]c1=O)OCO3	24
COc1cc(C(=O)NC2Cc3ccccc3C2)ccc1OC1CCN(C(C)=O)CC1	4.22
CCOC(=O)N1CCC(NC(=O)c2ccc(CS(=O)(=O)c3ccc(OC)cc3)o2)CC1	-33.4
CCOc1cc(/C=N/Nc2cc(C)nc3ccc(C)cc23)ccc1O	11.1
Cc1ccc2c(c1)C1CN(C)CCC1N2S(=O)(=O)c1ccc(C(C)C)cc1 (stereo not drawn)	-73.4
CCN(CC)CC(=O)NN(Cc1ccccc1)c1ccccc1.O=C(O)C(=O)O	-73.6
CC1(C)CNc2cc([N+](=O)[O-])ccc2S1	6.88
CCN1CCN(c2ncnc3c2c(-c2ccccc2)cn3-c2ccc(F)cc2)CC1	-74.5
Cc1ccc(N2CC(C(=O)Nc3nnc(SCCN4CCOCC4)s3)CC2=O)cc1C (stereo not drawn)	20.7
Cc1ccc(OCC(=O)Nc2ccccc2F)cc1C	23.6
COc1cc(CC(NC(C)=O)C(=O)NC2CCN(c3c(Cc4ccccc4)c(C)nc4ncnn34)CC2)cc(OC)c1 (stereo not drawn)	12
O=C1Cc2ccccc2Sc2ccc(O)cc21	16.4
CCCC(=O)NC(=S)Nc1sc2c(c1C(N)=O)CCC2	11.7
Cc1cc(C)cc(C(=O)NC(CC(N)=O)c2ccc(NC3CCCCCCC3)c([N+](=O)[O-])c2)c1 (stereo not drawn)	1.06
CCn1c(COc2ccc(Cl)cc2)nnc1SCc1ccc(C#N)cc1	-70.5
COc1cccc(NC(=O)CSc2nc3c(sc4ccccc43)c(=O)n2CCCN2CCCC2)c1	-69.8
Cl.OC(CNC1CCCC1)COc1ccc(-c2ccccc2)cc1 (stereo not drawn)	-51.8
CCOc1ccccc1Oc1coc2cc(OCC(=O)O)ccc2c1=O	24.3
CC(C)c1ccc(NC(=O)c2cccc(NC3=NC4CS(=O)(=O)CC4S3)c2)cc1 (stereo not drawn)	-11.1
COc1ccccc1Oc1ccc(N2CC(C(=O)OCC(=O)c3ccccc3)CC2=O)cc1 (stereo not drawn)	18
O=C(O)CSc1ccnc2cc(Cl)ccc12	16.2
CCOc1c(Cl)cc(CNC(C)(C)CC(C)(C)C)cc1OC.Cl	-13.2
